Most compounds without a hit are left out; they make up all but 2.5% or so of the library.
Anesthetic bind = candidate novel general anesthetic via apoferritin binding | P02791 | Potency, µM (highest dose often 77.5 µM), hits mostly inhibitors | 0.074% of 350,000 active | apoferritin/1-aminoanthracene competitive binding, fluorescence | AID 485281; also: nearly all actives have a fitted effect of over 20% in size
Target sequence (P02791 2-175 limits assumed): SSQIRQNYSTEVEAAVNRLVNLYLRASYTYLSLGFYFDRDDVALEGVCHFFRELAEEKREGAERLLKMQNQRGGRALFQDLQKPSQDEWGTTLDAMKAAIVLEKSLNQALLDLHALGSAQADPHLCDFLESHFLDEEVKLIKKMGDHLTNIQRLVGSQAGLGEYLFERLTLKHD
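Horse-spleen apoferritin (10 uM) in 50% saturated 1-aminoanthracene in PBS was incubated 10 min at room temperature with compound. Fluorescence (ex 380, em 535 nm) was normalized to free and bound 1-AMA, with concentration-response fitted by a four-parameter Hill equation.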
D2 ag-1 = activates the human D2 dopamine receptor; P14416; DiscoveRx PathHunter D2 beta-arrestin, luminescence, 90 min; 100% = 57 uM dopamine signal; activation, % (no concentration beside the values); 0.084% of 360,000 active; in the data active = activation above about 40%; inconclusive = between about 15% and that limit
Target sequence (P14416 whole entry, looked up): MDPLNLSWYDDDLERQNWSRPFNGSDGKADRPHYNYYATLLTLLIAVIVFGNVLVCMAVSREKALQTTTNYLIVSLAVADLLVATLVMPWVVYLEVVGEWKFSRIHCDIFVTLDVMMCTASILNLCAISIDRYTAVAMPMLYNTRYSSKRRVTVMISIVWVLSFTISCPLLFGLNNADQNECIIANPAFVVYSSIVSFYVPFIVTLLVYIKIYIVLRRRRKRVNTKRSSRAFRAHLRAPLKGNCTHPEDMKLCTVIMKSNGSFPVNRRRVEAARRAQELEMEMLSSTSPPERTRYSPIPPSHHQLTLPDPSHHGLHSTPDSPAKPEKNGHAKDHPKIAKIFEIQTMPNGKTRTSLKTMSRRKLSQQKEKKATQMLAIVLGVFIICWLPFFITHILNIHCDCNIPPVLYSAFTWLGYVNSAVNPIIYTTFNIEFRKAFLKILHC
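Agonist mode: compounds alone added to overnight-plated D2 PathHunter cells for 90 min at 37 C, with 57 uM final dopamine (EC100) defining full response. Beta-arrestin recruitment detected by chemiluminescent reagent, read after 1 h at ambient temperature.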
D2 antag = antagonizes the human D2 dopamine receptor. P14416. HEK293 TREx D2 cells, calcium flux, dopamine EC80. inhibition, % at 10 µM. 2% of 340,000 active; in the data active = inhibition above about 30%; inactive = below that, where a call was filed
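Dopamine at EC80 is the agonist stimulus; test compounds precede it by 180 s. Calcium flux read kinetically in a force-coupled, inducible HEK293 T-REx D2 cell line.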
D2 ag-2 = agonists of human D2 dopamine receptor; HEK293 T-REx D2 cells, calcium flux agonist mode; activation, % at 2 µM; 0.53% of 340,000 active; AID 485358;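 active = activation over 3 SD above normal in the single-dose calcium agonist read, cut at about 30% in these data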
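HEK293 Trex D2 cells, tetracycline-induced, o/n 30 C 5% CO2; no-wash Ca dye, RT 30–90 min; 10-cycle baseline, 23 nl cpd added, kinetic Ca read 180 s; agonist hits = positive Ca response.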
D2 PAM-1 = D2 dopamine receptor (human) potentiation. potentiation, % at 10 µM. P14416. 0.34% of 340,000 active. HEK293 T-REx D2, calcium flux, EC20 dopamine potentiation;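 active = potentiation over 3 SD above the plate norm, cut at about 30% in these data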
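Potentiation of an EC20 dopamine calcium response is measured in a force-coupled, tetracycline-inducible Hek293 Trex D2 line. Compound-only kinetic reads over 180 s flag agonists before dopamine addition.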
D2 PAM-2 = potentiates the human D2 dopamine receptor allosterically | DiscoveRx D2 beta-arrestin cells, luminescence, 90 min; 100% = 57 uM dopamine signal | 0.23% of 360,000 active | AID 624464 | potentiation, % (no concentration beside the values); in the data active = potentiation above about 50%; inconclusive = mostly about 30% to 49%
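PathHunter beta-arrestin assay in DiscoveRx D2 cells. Compounds were added with an EC20 of dopamine (50 nM final) for 90 min at 37 deg C. Luminescence was read 1 h after detection reagent, with 57 uM dopamine as the EC100 control.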
D3 arrestin ag = D3 receptor agonism confirmed, beta-arrestin readout. 4% of 2,300 active. DiscoveRx D3 beta-arrestin cells, luminescence, 90 min. AID 720506. Potency, µM (doses to about 76.9 µM), most hits filed as activators. shares compounds with D2 ag-2; also: nearly all actives have a fitted effect of over 70% in size
D2 ag-3 = counter-screen for D3 agonists: human D2 dopamine receptor agonism | Potency, µM (titrated, usually from 76.9 µM), hits mostly activators | 5.9% of 2,300 active | DiscoveRx PathHunter D2 beta-arrestin, luminescence, 90 min; response scale: percent relative to full dopamine signal | shares compounds with D2 ag-2; also: nearly all actives have a fitted effect of over 70% in size
Each line names hits and unclear results; the compound was inactive in the other large screens (follow-up assays come after a bar, where shown). Unless noted, calls follow the shape of the dose curve; as a rule, active = well fitted curve in the direction sought with a large enough effect; inconclusive = small, poorly fitted or top-dose-only effect, or another doubt; inactive = no such curve, though single readings can be large; an effect the other way counts as inactive or inconclusive.

Cc1ccc(-n2c(N)cc(=O)nc2SCC(=O)N2CCN(c3ccccc3)CC2)cc1	D2 antag 63.6, D2 ag-2 65.6 | D3 arrestin ag inactive | D2 ag-3 inactive
Cc1ccc(S(=O)(=O)N2CCOCC2)cc1C(=O)N1CCN(c2ncccn2)CC1	D2 ag-2 35.7 (no result: Anesthetic bind) | D3 arrestin ag inactive | D2 ag-3 inactive
CC(C)CC(NC(=O)C(CC(C)C)NC(=O)OC(C)(C)C)C(=O)O (stereo unspecified)	none
CCOC(=O)NC(=O)/C(C#N)=N\Nc1cccc(Cl)c1	D2 antag 38 | D3 arrestin ag inactive | D2 ag-3 inactive
O=C(NCCc1ccccc1)c1nc2nc(-c3cccs3)cc(C(F)(F)F)n2n1	D2 antag 40.4 | D3 arrestin ag inactive | D2 ag-3 inactive
O=C(NC(=S)NNC(=O)c1cccs1)c1ccccc1	none
Cc1cc(C)cc(NC(=O)c2cc(C)nn2C)c1	D2 ag-2 34 | D3 arrestin ag inactive | D2 ag-3 inactive
COCCn1c(=S)[nH]c2cc(C(=O)N3CCN(c4cccc(Cl)c4)CC3)ccc2c1=O	none (no result: D2 antag, D2 ag-2, D2 PAM-1)
COc1ccc(-c2c(C#Cc3ccsc3)c3cc(-c4ccc(OC)c(F)c4)ccc3n2C)cc1	none (no result: Anesthetic bind) | D3 arrestin ag inactive | D2 ag-3 inactive
COc1ccc(NC(=O)CCN2CCN(Cc3ccccc3)CC2)c(OC)c1	D2 antag 41 | D3 arrestin ag inactive | D2 ag-3 inactive
OC(COc1ccc(F)cc1Cl)CN1CCC(Cc2ccccc2)CC1 (stereo unspecified)	none
FC(F)(F)c1ccccc1NC(=S)N1CCCC1	none
CCN(CC)S(=O)(=O)c1ccc(NC(=O)Cc2cccs2)cc1	Anesthetic bind inconclusive
COc1ccc(Cc2nc3ccc(S(=O)(=O)N4CCOCC4)cc3[nH]2)cc1OC	Anesthetic bind inconclusive
C/C(=N\NC(=S)NC1CCCCC1)c1ccccc1	D2 antag 41, D2 ag-2 45 | D3 arrestin ag inactive | D2 ag-3 inactive
CN(C)c1ccnc(Oc2ccccc2)c1C#N	none
COC(=O)C(N)Cc1ccc(O)c(O)c1 (stereo unspecified)	D2 ag-2 41.3 | D3 arrestin ag inactive | D2 ag-3 inactive
COc1ccc(-c2cc(C)no2)cc1S(=O)(=O)NCCCN1CCN(c2ccccc2)CC1	D2 antag 80.1, D2 ag-2 78.1 | D3 arrestin ag inactive | D2 ag-3 inconclusive
O=C(NCCN1CCN(c2cccc(Cl)c2)CC1)C1CCCN(S(=O)(=O)c2cnc[nH]2)C1 (stereo unspecified)	D2 antag 81, D2 ag-2 81 | D3 arrestin ag inconclusive | D2 ag-3 inconclusive
CC(=O)CC(C)(C)NC(C)=S	D2 ag-2 34 | D3 arrestin ag inactive | D2 ag-3 inactive
Cc1cc(-c2ccc(C)c(S(=O)(=O)NCCCN3CCN(c4ccccc4)CC3)c2)on1	D2 antag 73.4, D2 ag-2 71.9 | D3 arrestin ag inconclusive | D2 ag-3 inconclusive
CCOc1ccc(CCNC(=O)CCc2nnc3ccc(N4CCOCC4)nn23)cc1OCC	none
Cc1ccc(NC(=O)CN(C)C(=O)c2sc3cc(Cl)ccc3c2Cl)cc1	none (no result: Anesthetic bind)
CCc1ccc(/C=N/NC(=O)c2c[nH]c3ccccc23)s1	none
O=C(COC(=O)CNC(=O)c1ccc(Cl)cc1Cl)NCC1CCCO1 (stereo unspecified)	none (no result: Anesthetic bind)
NNC(=O)c1cccn(Cc2ccc(Cl)cc2Cl)c1=O	none
O=C(Nc1ccc(NC(=O)c2ccc([N+](=O)[O-])cc2[N+](=O)[O-])cc1)c1ccco1	D2 ag-2 46.7, D2 PAM-2 inconclusive | D3 arrestin ag inconclusive | D2 ag-3 inactive
O=C(NCC(=O)N1CCN(C(=O)c2ccco2)CC1)c1ccccc1	none
CCOC(=O)c1ccc(NC(=O)c2nc[nH]c2C(=O)NC[C@H](C)O)cc1	none (no result: Anesthetic bind, D2 antag, D2 ag-2, D2 PAM-1, D2 PAM-2)
CC(=O)Nc1ccc(OCC(O)CN2CCN(c3ccc(F)cc3)CC2)cc1 (stereo unspecified)	D2 antag 45, D2 ag-2 69 | D3 arrestin ag inactive | D2 ag-3 inactive
COc1cccc(-c2cnc3c(NC(C)=O)cc(-c4cc(OC)c(OC)c(OC)c4)cn23)c1	none (no result: Anesthetic bind, D2 antag, D2 ag-2, D2 PAM-1)
Cc1nc2n(n1)CC(O)CS2 (stereo unspecified)	none
COc1cc(NC(=O)CCc2nnc3ccc(NCc4ccco4)nn23)cc(OC)c1	D2 ag-2 51.7 | D3 arrestin ag inactive | D2 ag-3 inactive
Cc1ccc(NC(=O)CN2CCN(c3ccccn3)CC2)cc1S(=O)(=O)N(C)C	D2 ag-1 58.2, D2 antag 76.8, D2 ag-2 68.6 | D3 arrestin ag 1.41µM | D2 ag-3 14.1µM
CCOC(=O)c1cccc(C(=O)Oc2ccccc2)n1	none
O=C1N=c2ccccc2=C1c1sc(=S)n(NC(=O)c2cccc(O)c2)c1O	none
Cc1cc(C)cc(NC(=O)CN2CCN(c3ncccn3)CC2)c1	none
COc1ccc(CN2CCC(C(=O)c3cccc(Cl)c3)CC2)cc1	none (no result: D2 antag, D2 ag-2)
COCCN=c1scc(-c2ccco2)n1/N=C/c1ccc(O)c(O)c1O	Anesthetic bind inconclusive, D2 ag-1 69.8, D2 antag 76.9, D2 ag-2 67.6, D2 PAM-2 88.4 | D3 arrestin ag 35.5µM | D2 ag-3 35.5µM
CN(C)S(=O)(=O)c1cc(NC(=O)CN2CCN(c3ccccc3)CC2)ccc1Cl	D2 ag-1 inconclusive, D2 antag 63.9, D2 ag-2 70.6 | D3 arrestin ag 50.1µM | D2 ag-3 inconclusive
